Screens (PubChem)
HT1080-NT tox – kills 2HG-producing HT-1080-NT fibrosarcoma cells; HT-1080-NT fibrosarcoma viability, CellTiter-Glo ATP luminescence, 48 h; Potency, µM (titrated, usually from 46.1 µM), without a hit: top-dose activity, negative = less viability, actives largely listed as cytotoxic; hit rate 1.6% among 360,000; AID 686970;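 also: NT is the 2HG producing partner of a matched IDH1 knockdown line; potency is read from the fitted curve at half-maximal effect; 0% = DMSO-treated cells and -100% = media-only wells without cells; nearly all actives have a fitted effect of over 55% in size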
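Read-out is CellTiter-Glo luminescence after 10 minutes at room temperature, following 48 hours' compound treatment of HT-1080-NT cells (750 cells/well, RPMI, 5% FBS, 37 degrees C).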
HT1080 IDH1KD tx – HT-1080 IDH1 knockdown cell toxicity (counter line); HT-1080 IDH1 knockdown viability, ATP luminescence, 48 h; Potency, µM (titrated, usually from 46.1 µM), without a hit: at the highest dose activity, negative = toxicity, actives largely listed as cytotoxic; hit rate 2% among 360,000; AID 686971;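 also: potency is read from the fitted curve at half-maximal effect; 0% = DMSO wells and -100% = cell-free medium wells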
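In this qHTS, HT-1080 cells depleted of IDH1 are exposed for 48 h at 37 °C to compound titrations. Toxicity is scored from CellTiter-Glo luminescence, with DMSO as full viability and medium alone as none.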
DT40 TDP1 CPT – growth inhibition of DT40 Tdp1-/-;hTDP1 cells with camptothecin (screen for TDP1 inhibitors); hit rate 12% among 420,000; chicken DT40 Tdp1-/-;hTDP1 cells + 20 nM CPT, ATP luminescence, 48 h; Potency, µM (top dose mostly 46.2 µM), for inactives: at the top dose activity change, negative = growth inhibition, most hits filed as inhibitors; AID 686979; also: potency is read from the fitted curve at half-maximal effect; nearly all actives have a fitted effect of over 55% in size
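Chicken DT40 Tdp1-/- cells complemented with human TDP1, 400 cells/well, exposed to compounds plus 20 nM camptothecin for at least 48 h at 37 C; viability read as ATP content by CellTiter-Glo luminescence.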
DT40 TDP1 no CPT – qHTS for Inhibitors of human tyrosyl-DNA phosphodiesterase 1 (TDP1): qHTS in cells in absence of CPT. DT40 Tdp1-/- hTDP1 cells, no CPT, ATP luminescence, 48 h. Potency, µM (doses to about 46.2 µM), inactives show at the top dose activity change, negative = growth inhibition, hits mostly inhibitors. hit rate 15% among 420,000. AID 686978, 2013; also: potency is read from the fitted curve at half-maximal effect; nearly all actives have a fitted effect of over 55% in size
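Camptothecin absent (DMSO only). Human TDP1-complemented DT40 knockout cells, 400 cells/well, 37 °C for minimum 48 hr; ATP measured via CellTiter-Glo, 30 min dark incubation, luminescence.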
IL1B secr inh – inflammasome signaling inhibition, IL-1 beta readout | THP-1 LPS/ATP IL-1B secretion, AlphaLISA, 16 h; stronger effect = lower value | activity change, % at 57.5 µM | hit rate 4.7% among 360,000 | AID 743279; in the data active = activity change below about -50%; inconclusive = mostly about -30% to -49%
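THP-1 cells pretreated 1 hr with compounds (up to 57.5 uM final), then stimulated with LPS (250 ng/mL final) plus ATP (1.25 mM final); secreted IL-1B measured by AlphaLISA after 16 hr, decreased signal indicating inhibition.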
Active calls of the source: *; [ ] = another dose, or the depositor's remark. This is a sample that favours compounds with a hit; in the whole collection about 19% have one here. Unless noted, calls follow the shape of the dose curve; as a rule, active = well fitted curve in the direction sought with a large enough effect; inconclusive = small, poorly fitted or top-dose-only effect, or another doubt; inactive = no such curve, though single readings can be large; an effect the other way counts as inactive or inconclusive. Unless noted, % is scaled to controls: 0 for no effect and ±100 for the full control effect.

CC1(C)CC(=O)c2c(O)cc(OCC(=O)Nc3ccc(S(N)(=O)=O)cc3)cc2O1 was read as HT1080-NT tox -6%, HT1080 IDH1KD tx 3%, DT40 TDP1 CPT -29%, DT40 TDP1 no CPT inconclusive and IL1B secr inh -4.
COc1ccc(C2=Nn3c(nnc3-c3cc(C)[nH]n3)SC2)cc1 was read as HT1080-NT tox 5%, HT1080 IDH1KD tx -26%, DT40 TDP1 CPT -5%, DT40 TDP1 no CPT -29% and IL1B secr inh -3.
Cc1cc(NC(=O)c2cc(-c3ccc(C)s3)nc3ccccc23)no1 was read as HT1080-NT tox 7%, HT1080 IDH1KD tx -2%, DT40 TDP1 CPT inconclusive, DT40 TDP1 no CPT inconclusive and IL1B secr inh 40.
For O=C1NC[C@H](CCCCN2C[C@H](Cc3ccc(O)cc3)N(CC3CCCCC3)C(=O)C2=O)N(CC2CCCCC2)C1=O the results were HT1080-NT tox 7%, HT1080 IDH1KD tx 5%, DT40 TDP1 CPT 2%, DT40 TDP1 no CPT -11% and IL1B secr inh 13.
`COc1c(C)cccc1C(=O)NCCCNC(=O)c1ccc(C)nc1` gave HT1080-NT tox 10%, HT1080 IDH1KD tx 15%, DT40 TDP1 CPT 12%, DT40 TDP1 no CPT -10% and IL1B secr inh 29.
C[C@H](NC(=O)c1cc2cc(Cl)ccc2n1C)C(=O)N[C@@H](Cc1ccccc1)C(=O)O was read as HT1080-NT tox 2%, HT1080 IDH1KD tx 5%, DT40 TDP1 CPT 0%, DT40 TDP1 no CPT 9% and IL1B secr inh 24.
For Cc1cccc(-n2cnc(C(=O)N/N=C/c3ccccc3)c2)n1 the results were HT1080-NT tox 16%, HT1080 IDH1KD tx 1%, DT40 TDP1 CPT -21%, DT40 TDP1 no CPT inconclusive and IL1B secr inh inconclusive.
Cc1cccc2c1cnn2C(=O)CCC(=O)NCc1ccc(F)cc1 was read as HT1080-NT tox -1%, HT1080 IDH1KD tx 3%, DT40 TDP1 CPT -16%, DT40 TDP1 no CPT 0% and IL1B secr inh 7.
Screening O=C(NC1CCCC1)c1sc(=S)n2c1[nH]c(=O)c1ccccc12 returned HT1080-NT tox -2%, HT1080 IDH1KD tx -42%, DT40 TDP1 CPT 21µM*, DT40 TDP1 no CPT inconclusive and IL1B secr inh -85*.
Screening CC(C)(C)c1ccc(C(=O)N2CCC2(C)C(=O)Nc2ccc3[nH]ncc3c2)cc1 (configuration not stated) returned HT1080-NT tox -8%, HT1080 IDH1KD tx inconclusive, DT40 TDP1 CPT 21µM*, DT40 TDP1 no CPT 15µM* and IL1B secr inh -1.
`Cc1ccc2oc(=O)c3cnn(CC(=O)NC4CCN(Cc5ccccc5)CC4)c3c2c1` gave HT1080-NT tox 2%, HT1080 IDH1KD tx 4%, DT40 TDP1 CPT 16µM*, DT40 TDP1 no CPT 21µM* and IL1B secr inh -10.
O=C1N/C(=N/N=C/c2ccccc2O)SC1Cc1ccc(F)cc1 (configuration not stated) was read as HT1080-NT tox inconclusive, HT1080 IDH1KD tx 23µM*, DT40 TDP1 CPT 0.18µM*, DT40 TDP1 no CPT 0.029µM* and IL1B secr inh 132.
COCCCNC(=O)c1cnn(-c2ccc(F)cc2F)c1C1CCNCC1 was read as DT40 TDP1 CPT -5% and DT40 TDP1 no CPT inconclusive.
`Cc1cccn2c(=O)c(C=NCc3ccco3)c(Nc3ccc(SC(F)F)cc3)nc12` gave HT1080-NT tox 0%, HT1080 IDH1KD tx 8%, DT40 TDP1 CPT 26µM*, DT40 TDP1 no CPT inconclusive and IL1B secr inh -5.
Screening C#CCOCCOCCOCCNc1nc(N2CCN(C(=O)[C@H](C(C)C)n3cc(CCO)nn3)CC2)nc(N2CCN(C(=O)[C@H](CCCCN)n3cc(CCCC)nn3)CC2)n1 returned HT1080-NT tox 8%, HT1080 IDH1KD tx 23%, DT40 TDP1 CPT -14%, DT40 TDP1 no CPT 2% and IL1B secr inh 3.
Cc1cc(C(O)c2ncc(-c3cccc4ccccc34)[nH]2)ccc1F (configuration not stated) was read as HT1080-NT tox inconclusive, HT1080 IDH1KD tx -14%, DT40 TDP1 CPT inconclusive, DT40 TDP1 no CPT inconclusive and IL1B secr inh -14.
Screening COC(=O)C1(CC2CC(c3ccncc3)=NO2)CCN(C(=O)OC(C)(C)C)CC1 (configuration not stated) returned HT1080-NT tox 8%, HT1080 IDH1KD tx 6%, DT40 TDP1 CPT inconclusive, DT40 TDP1 no CPT 21µM* and IL1B secr inh 8.
C[n+]1ccc(/C=C/c2ccc(F)cc2)c2ccccc21 was read as DT40 TDP1 CPT 8.9µM* and DT40 TDP1 no CPT 13µM*.
Screening CCOc1ccc(NC(=S)NNc2ccnc3cc(Cl)ccc23)cc1 returned HT1080-NT tox inconclusive, HT1080 IDH1KD tx inconclusive, DT40 TDP1 CPT inconclusive, DT40 TDP1 no CPT 13µM* and IL1B secr inh -89*.
CCCCC/C=C\C=C\[C@H](O)CCCCCCCC(=O)O was read as DT40 TDP1 CPT 1%[0.628 µM] and DT40 TDP1 no CPT 3%[0.628 µM].
